A word on the Inhibition: it is the relative decrease from the control value, in per cent.

Holding throughout (format): functional
Assay [1] has as its system Plasmodium falciparum. The assay can be described thus: GSK_TCMDC: Inhibition of Plasmodium falciparum 3D7 in whole red blood cells, using parasite LDH activity as an index of growth. Test compounds present at 2uM.
Assay [2] has as its system Plasmodium falciparum. The assay can be described thus: GSK_TCMDC: Inhibition of Plasmodium falciparum Dd2 in whole red blood cells, using parasite LDH activity as an index of growth. Test compounds present at 2uM.
In another assay the test system is HepG2. The assay can be described thus: GSK_TCMDC: Percent inhibition of human HepG2 cell line. Test compounds present at 10uM.

As to `O=C(NC1CCN(CCN2CCC(c3c[nH]c4ccccc34)CC2)CC1)c1ccc(-c2ccc(C(F)(F)F)cc2)cc1`, the Inhibition with Plasmodium falciparum [1] came out at 99%; with Plasmodium falciparum [2], 100%; in the assay on HepG2, 100%.
Regarding `CCCCCCCCCCN1C(=O)C2C(CCCCNC(C)=O)NC3(C(=O)N(Cc4ccc(C(C)(C)C)cc4)c4ccccc43)C2C1=O` (stereo not given), the Inhibition with Plasmodium falciparum [1] was 86%; in the assay on Plasmodium falciparum [2], 65%; with HepG2, 3%.
The corresponding values for `COc1cc2cc(C(=O)Nc3ccccc3)c(N)nc2cc1OC` are 90%, 0% and 0%.
Taken in the same sequence, the figures for `O=c1cc(NCCCNCc2[nH]c3cc(Cl)cc(Cl)c3c2Cn2cccn2)[nH]c2ccccc12` were 86%, 2% and 5%.
Taken in the same sequence, the figures for `CCN(CC)CCNC(=O)c1ccc(NC(=O)c2cc3c(C)nn(-c4ccc(Cl)cc4)c3s2)cc1.Cl` were 95%, 78% and 24%.
For `Cc1cccc2nc(-c3ccc(-c4ccc(CNCc5cccc(N)c5)cc4)s3)[nH]c12.O=C(O)C(F)(F)F`, the Inhibition is listed as 100% in the assay on Plasmodium falciparum [1], 78% in the assay with Plasmodium falciparum [2] and 10% with HepG2.
`O=C(Nc1cc(F)cc(-c2cccnc2)c1)c1ccc2c(=O)n(Cc3ccccc3)cnc2c1`: the Inhibition was 98% in the assay on Plasmodium falciparum [1], 11% with Plasmodium falciparum [2] and 7% in the assay with HepG2.
With `O=C(/C=C/c1ccc(Cl)c(Cl)c1)NCCCCCN1CCC(NC(=O)Nc2cc(F)cc(F)c2)CC1`, the values for the Inhibition in the assay with Plasmodium falciparum [1], in the assay on Plasmodium falciparum [2] and in the assay with HepG2 were 100%, 6% and 80%, respectively.
Taken in the same sequence, the figures for `Cc1nc(N)nc(N)c1OCc1ccc(Cl)c(Cl)c1.Cl` were 97%, 5% and 14%.
The corresponding values for `Cc1ccc(NC(=O)c2ccc(-c3cc4cc(Cl)c(Cl)cc4[nH]3)cc2)cc1OCCN1CCCC1.O=C(O)C(F)(F)F` are 100%, 90% and 7%.
On to `COc1cccc(CCN(Cc2ccccc2-c2ccc(CNC3CC(C)(C)NC(C)(C)C3)cc2)C(=O)NC2CCCCC2)c1.Cl`, for which the Inhibition with Plasmodium falciparum [1] worked out at 100%; in the assay on Plasmodium falciparum [2], 99%; with HepG2, 97%.
Taken in the same sequence, the figures for `O=C(NC(c1ccccc1)c1ccc2cccnc2c1O)c1ccccc1` (stereo not given) were 94%, 63% and 53%.
In the case of `CCCc1cc(C(=O)N[C@@H](Cc2ccccc2)[C@H](O)CNC(C)(C)c2cccc(OC)c2)c(F)c(N2CCCC2=O)c1.O=CO`, the results for the Inhibition with Plasmodium falciparum [1], in the assay on Plasmodium falciparum [2] and in the assay with HepG2 were 98%, 98% and 7%, respectively.
For `CN(Cc1ccc(-c2ccc(C(F)(F)F)cc2)cc1)C(=O)Cn1c(CCc2cccc(F)c2F)nc(=O)c2ccc(N3CCN(CCN4CCCCC4)CC3)nc21.O=C(O)C(O)C(O)C(=O)O`, the Inhibition in the assay with Plasmodium falciparum [1], in the assay on Plasmodium falciparum [2] and in the assay with HepG2 was 100% each time.
`COc1cccc(NC(=O)[C@H](C)n2c(=O)[nH]c3ccccc3c2=O)c1`: the Inhibition was 100% in the assay with Plasmodium falciparum [1], 92% in the assay on Plasmodium falciparum [2] and 8% in the assay with HepG2.
Turning to `COc1ccc2nccc([C@@H](O)CN3CCC(NC(=O)C(c4cc5ccccc5s4)N4CC(C)OC(C)C4)CC3)c2c1` (stereo not given in full), the Inhibition with Plasmodium falciparum [1] is 93%; with Plasmodium falciparum [2], 44%; in the assay on HepG2, 12%.
Taken in the same sequence, the figures for `Nc1nccc2ccc(-c3cccc4ncccc34)cc12.O=C(O)C(F)(F)F` were 98%, 94% and 40%.
`CC(C)(C)C(=O)Nc1ccc(C(=O)Nc2cccc(-c3nc4ccccc4[nH]3)c2)cc1`: the Inhibition in the assay with Plasmodium falciparum [1] amounted to 96%; in the assay on Plasmodium falciparum [2], 62%; with HepG2, 56%.
Consider `CC(C)(C)Oc1ccc(CC2NC3(C(=O)N(Cc4ccc(C(C)(C)C)cc4)c4ccccc43)C3C(=O)N(c4ccc(Br)cc4)C(=O)C23)cc1` (stereo not given), for which the Inhibition stood at 94% in the assay on Plasmodium falciparum [1], 94% with Plasmodium falciparum [2] and 24% with HepG2.
For the compound `CNC(=O)c1cc(S(=O)(=O)Nc2ccc(OC)cc2)cs1`, the Inhibition in the assay on Plasmodium falciparum [1] was determined as 95%; in the assay on Plasmodium falciparum [2], 48%; in the assay on HepG2, 11%.
Take `CS(=O)(=O)Nc1ccc(OCCCCCCOc2ccc(NS(C)(=O)=O)cc2)cc1`: the results for the Inhibition in the assay on Plasmodium falciparum [1], with Plasmodium falciparum [2] and with HepG2 were 93%, 82% and 3%, respectively.
Taken in the same sequence, the figures for `O=C(Nc1ccc([N+](=O)[O-])cc1)c1nn(-c2ccccc2)cc1/N=C/c1cccc(O)c1` were 98%, 37% and 10%.
Taken in the same sequence, the figures for `CC1CNC(c2ccc(NC(=O)c3ccc(C(=O)Nc4ccc(C5=NC(C)CN5)cc4)cc3)cc2)=N1.CS(=O)(=O)O` (stereo not given) were 99%, 100% and 15%.
Taken in the same sequence, the figures for `CCCCN(CCCC)CCC(O)C(=Cc1ccc(Cl)cc1Cl)c1ccc(C(F)(F)F)cc1N` (stereo not given) were 100%, 99% and 0%.
For `CN(C)CCCOc1cc(NC(=O)Nc2ccc(-c3ccncc3)c3ccccc23)ccc1I.Cl`, the Inhibition with Plasmodium falciparum [1] is recorded as 100%; in the assay on Plasmodium falciparum [2], 97%; in the assay with HepG2, 46%.
As for `CCN(CC)CCN(Cc1ccc(-c2ccc(C(F)(F)F)cc2)cc1)C(=O)Cn1c(CCc2cccc(F)c2F)nc(=O)c2cc(F)ccc21.O=C(O)C(O)C(O)C(=O)O`, the Inhibition is listed as 98% with Plasmodium falciparum [1], 45% with Plasmodium falciparum [2] and 15% in the assay on HepG2.
The corresponding values for `COc1cc2nc(N3CCN(C(=O)c4cccc(I)c4)CC3)nc(N)c2cc1OC` are 88%, 26% and 11%.
Taken in the same sequence, the figures for `C=CCC(C)n1ncc2c3c(N)nc(N)nc3ccc21` (stereo not given) were 93%, 95% and 66%.
The corresponding values for `CC(C)c1ccc2[nH]c(C(=O)NC3CCC(N4CCCc5ccc(C#N)cc5C4)CC3)cc2c1` (stereo not given) are 91%, 27% and 48%.
Take `CCn1c(Sc2ccc([N+](=O)[O-])c(C#N)c2)nnc1-c1cccc(Cl)c1`: the Inhibition is 89% in the assay on Plasmodium falciparum [1], 22% in the assay with Plasmodium falciparum [2] and 8% in the assay on HepG2.

The values are drawn from ChEMBL document CHEMBL1157539, “Thousands of chemical starting points for antimalarial lead identification” (Nature, 2010).
